This is part of a sample that, as a whole, favours compounds with a hit. Of some 83,000 tested, about 20% had one in any assay.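 The endpoint reported here, percent growth, reads 100 for growth as untreated, 0 for no net growth and -100 for all cells dead.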 The source made the active and inactive calls. Rule for the calls: active = growth percent below 10; inactive = the rest.
These molecules were tested on SF-539 CNS (assay: NCI-60 one-dose screen, 48 h (100 = growth as untreated, 0 = no growth, -100 = all killed)). Details: 10 µM unless noted.

Compound | growth
C=C1C(=O)O[C@H]2[C@H]1CC/C(COC(=O)NCc1[nH]nc3ccccc13)=C\CC[C@@]1(C)O[C@@H]21 | 4.74% (active)
CC(=O)Oc1c(Cl)c(Cl)c(Cl)c(Cl)c1Cl | 86.3% (inactive)
CC(=O)Nc1c(Br)cc2c(c1Br)Cc1cc(Br)ccc1-2 | 86.5% (inactive)
Cc1ccc(C(CN(C)C)C(=O)c2ccccc2)cc1 (stereo not drawn) | 57.6% (inactive)
CCOC(=O)C(CCCCC(NC(C)=O)(C(=O)OCC)C(=O)OCC)(NC(C)=O)C(=O)OCC | 109% (inactive)
O=[N+]([O-])c1ccc(SSc2ccc([N+](=O)[O-])cc2Cl)c(Cl)c1 | 119% (inactive)
COc1cc(/C=C2\CN(C(=O)OC(C)(C)C)C/C(=C\c3ccc(O)c(OC)c3)C2=O)ccc1O | 106% (inactive)
O=S1(=O)NCCN1CCNc1nccc(-c2c(-c3cccc(O)c3)nc3sccn23)n1 | 109% (inactive)
CNCCCn1c2c(c3ccc(Cl)cc3c1=O)C(=O)c1cc(OC)cnc1-2 | 29.1% (inactive)
O=C(/C=C/c1ccccc1)c1c[nH]c2ccccc2c1=O | -24.5% (active)
N=C(N)c1ccc(-c2ccc(-c3ccco3)o2)cc1F | 8.28% (active)
C[C@@H]1N=C(c2ccc3ccccc3c2)Nc2nc3ccccn3c2C1=O | 37.2% (inactive)
COc1ccc2[nH]cc(C3(c4c[nH]c5ccc(OC)cc45)C(=O)Nc4ccc(F)cc43)c2c1 | 78.5% (inactive)
CC(=O)Nc1ccc(/C=N/N2CCCCCC2)cc1 | 83.6% (inactive)
COc1cc(-c2nn(C(=O)NCCN3CCN(C)CC3)cc2-c2ccncc2)ccc1Cl | 63.6% (inactive)
COc1cc(C2CC(=O)Nc3c2cnn3C)cc(OC)c1OC (stereo not drawn) | 103% (inactive)
COc1cc2c(c(OC)c1O)C(=O)C(OC)C(c1ccc(O)c(O)c1)O2 (stereo not drawn) | -23% (active)
CCOC(=O)C1C(=O)C=C(c2ccccc2)CC1c1sc(N(C)Cc2ccccc2)nc1Cl (stereo not drawn) | 105% (inactive)
CC(C)[C@@H]1C=C2CC[C@H]3[C@](C)(CN)CCC[C@]3(C)[C@H]2CC1 | 102% (inactive)
CC1(C)CN(CCNc2nccc(-c3c(-c4cccc(O)c4)nc4sccn34)n2)S(=O)(=O)N1 | 87.2% (inactive)
CCNC(=O)c1ccc2c(c1)nc(-c1ccc(Cl)cc1)n2-c1cc(C(C)(C)C)[nH]n1 | 32.6% (inactive)
CCc1c(C)c2ccc(O)c(-c3cc(-c4ccccc4)c(C#N)c(=O)[nH]3)c2oc1=O | 113% (inactive)
C=C(C)[C@@H]1CC[C@]2(C(=O)NS(=O)(=O)c3ccccc3)CC[C@]3(C)[C@H](CC[C@@H]4[C@@]5(C)CC[C@H](OC(=O)NS(=O)(=O)c6ccccc6)C(C)(C)[C@@H]5CC[C@]43C)[C@@H]12 | -34.3% (active)

The molecules below were run on UACC-257 melanoma in the same assay as above. Details: 10 µM unless noted.

Compound | growth
COc1ccc(/C=C/c2nc3ccccc3c(=O)n2-c2ccc(C#Cc3ccc(C(C)(C)C)cc3)cc2C)c(OC)c1 | 72.8% (inactive)
Cc1cc(O)c2cc3c(O)c(O)ccc3cc2c1 | 132% (inactive)
COc1ccc(-c2nc3ccccc3n3cccc23)cc1 | 109% (inactive)
CCOC(=O)c1cc(C(=O)OCC)c(C)nc1C | 107% (inactive)
CN1C(=O)N(C)C2C1NN=c1s/c(=C\c3ccc(Br)cc3)c(=O)n12 (stereo not drawn) | 46% (inactive)
O=C1OCC2=C1C(c1ccccc1)c1cc3c(cc1N2CCO)OCO3 (stereo not drawn) | 58.3% (inactive)
CCC1N=C(N)N=C(N)N1c1ccc(Cl)cc1 (stereo not drawn) | 88.1% (inactive)
Cc1cccc(N=NC(=S)NNc2cccc(C)c2)c1 | 105% (inactive)
CCn1c(Cc2ccccc2Nc2c(Cl)cccc2Cl)nnc1SCC(=O)Nc1cccc(OC)c1 | 97.6% (inactive)
NC(=S)N1N=C(c2ccc(Cl)cc2)CC1c1cc2ccccc2[nH]c1=O (stereo not drawn) | 111% (inactive)
CC(C)c1nc2ccccc2n1CC(=O)N/N=C/c1cccc(O)c1 | 87.7% (inactive)
COc1ccc(Oc2nc(Nc3ccc(N4CCOCC4)cc3)ncc2NC(=O)Nc2cccc(OC)c2)cc1 | 91.5% (inactive)
Clc1cccc(CNc2c3ccccc3nc3ccccc23)c1 | 45.4% (inactive)
O=C1OCC2=C1C(c1ccccc1)c1cc3c(cc1N2CCO)CCC3 (stereo not drawn) | 61.7% (inactive)
C=C1C(=O)O[C@H]2[C@H]1CC/C(COC(=O)NCc1[nH]nc3ccccc13)=C\CC[C@@]1(C)O[C@@H]21 | 38% (inactive)
CC(=O)Oc1c(Cl)c(Cl)c(Cl)c(Cl)c1Cl | 94.1% (inactive)
CC(=O)Nc1c(Br)cc2c(c1Br)Cc1cc(Br)ccc1-2 | 89.1% (inactive)
Cc1ccc(C(CN(C)C)C(=O)c2ccccc2)cc1 (stereo not drawn) | 49.1% (inactive)

Compound | growth
O=[N+]([O-])c1ccc(SSc2ccc([N+](=O)[O-])cc2Cl)c(Cl)c1 | 118% (inactive)
COc1cc(/C=C2\CN(C(=O)OC(C)(C)C)C/C(=C\c3ccc(O)c(OC)c3)C2=O)ccc1O | 73.6% (inactive)
O=S1(=O)NCCN1CCNc1nccc(-c2c(-c3cccc(O)c3)nc3sccn23)n1 | 59.7% (inactive)
CNCCCn1c2c(c3ccc(Cl)cc3c1=O)C(=O)c1cc(OC)cnc1-2 | 56.9% (inactive)
O=C(/C=C/c1ccccc1)c1c[nH]c2ccccc2c1=O | 58.9% (inactive)
C[C@@H]1N=C(c2ccc3ccccc3c2)Nc2nc3ccccn3c2C1=O | 40.9% (inactive)
COc1ccc2[nH]cc(C3(c4c[nH]c5ccc(OC)cc45)C(=O)Nc4ccc(F)cc43)c2c1 | 94% (inactive)
CC(=O)Nc1ccc(/C=N/N2CCCCCC2)cc1 | 114% (inactive)
COc1cc(-c2nn(C(=O)NCCN3CCN(C)CC3)cc2-c2ccncc2)ccc1Cl | 86.2% (inactive)
COc1cc(C2CC(=O)Nc3c2cnn3C)cc(OC)c1OC (stereo not drawn) | 101% (inactive)
COc1cc2c(c(OC)c1O)C(=O)C(OC)C(c1ccc(O)c(O)c1)O2 (stereo not drawn) | 69.1% (inactive)
CCOC(=O)C1C(=O)C=C(c2ccccc2)CC1c1sc(N(C)Cc2ccccc2)nc1Cl (stereo not drawn) | 90.3% (inactive)
CC(C)[C@@H]1C=C2CC[C@H]3[C@](C)(CN)CCC[C@]3(C)[C@H]2CC1 | 104% (inactive)
CC1(C)CN(CCNc2nccc(-c3c(-c4cccc(O)c4)nc4sccn34)n2)S(=O)(=O)N1 | 46.8% (inactive)
CCNC(=O)c1ccc2c(c1)nc(-c1ccc(Cl)cc1)n2-c1cc(C(C)(C)C)[nH]n1 | 79.1% (inactive)
CCc1c(C)c2ccc(O)c(-c3cc(-c4ccccc4)c(C#N)c(=O)[nH]3)c2oc1=O | 123% (inactive)
C=C(C)[C@@H]1CC[C@]2(C(=O)NS(=O)(=O)c3ccccc3)CC[C@]3(C)[C@H](CC[C@@H]4[C@@]5(C)CC[C@H](OC(=O)NS(=O)(=O)c6ccccc6)C(C)(C)[C@@H]5CC[C@]43C)[C@@H]12 | 27.8% (inactive)
